# Experimental data taken from PubChem BioAssay (NCI).
# “And” between values parts separate entries of the source, which are not always exact repeats. Equal entries are not always repeated. The panel holds about 83,000 compounds, 20% with a hit somewhere; the sample as a whole holds those more often.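 Single-concentration screen, 48 h exposure, 96-well plates. Endpoint: percent growth. Below 10 = active.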 A number with no mark means an inactive call. The source made the active and inactive calls.
# Test system: MDA-MB-468 breast
# Experiment: NCI-60 one-dose screen, 48 h (100 = growth as untreated, 0 = no growth, -100 = all killed)
# Conditions: 10 µM unless noted
row,SMILES,growth
1,Nc1c(Cl)cccc1[N+](=O)[O-],115%
2,Cc1nn(-c2ccccc2)c2nc3nc4c(c(N)c3c(-c3ccc(Cl)cc3)c12)CCC4,99.3%
3,O=c1[nH]c2cc(Cl)c(Cl)cc2n2cc3ncccc3c12,0.904% (active)
4,O=C(Nc1cccc(-n2cc(-c3ccncc3)c(-c3ccc(Cl)c(O)c3)n2)c1)Nc1cccc(C(F)(F)F)c1,10.5%
5,C#CCNC(=O)CC[C@@H](C)[C@H]1CC[C@H]2[C@@H]3CC[C@@H]4CC(=O)CC[C@]4(C)[C@H]3CC[C@]12C,-19.7% [100 µM] (active)
6,Cn1c2ccccc2c2c3c(c4c5ccc(Br)cc5oc4c21)C(=O)N(O)C3=O,46.2%
7,N=c1nc(N2CCCCC2)cc(N)n1O,97.1%
8,C/C(=C(/c1ccc(Cl)cc1)c1ccc(OCCCN(C)C)cc1)c1ccc(Cl)cc1,89.4%
9,O=C([C@@H](COCc1ccccc1)N1C(=O)[C@@H](N2C(=O)OC[C@@H]2c2ccccc2)[C@H]1/C=C/c1ccccc1)N1CCC(CCN2CCCCC2)CC1,64.8%
10,COc1cc(-c2nc3nc4sc(C)c(C)c4c(=O)n3[nH]2)cc(OC)c1OC,75.5%
11,COc1ccc(-c2nnc(N3CCN(C(=O)CN4CCN(c5ccc(OC)cc5)CC4)CC3)nc2-c2ccc(OC)cc2)cc1,-54.8% (active)
12,O=C(COc1ccc(/C=C2\C(=O)Nc3cc(Cl)ccc32)cc1)Nc1ccc(Cl)cc1,86.8%
13,C/C(=N\NC(=S)Nc1ccc(Br)cc1)c1cc2ccccc2oc1=O,-23.5% (active)
14,COc1cc2c(cc1-c1c(C)noc1C)ncc1nc(C3CCCCC3)n([C@@H](C)COC(F)F)c12,32.6%
15,CCC(C)(CC)c1ccc(O)c(C)c1,101%
16,COc1cc2c(Nc3ccc(NC(=O)Nc4ccc(Cl)c(C(F)(F)F)c4)c(Cl)c3)ncnc2cc1OCCCN1CCN(C)CC1,-70.1% (active)
17,COc1cc2c(Nc3ccc(Cl)c(Cl)c3F)ncnc2cc1OCC1C[C@@H]2CN(C)C[C@@H]2C1 (stereo not given in full),-86.1% (active) and -71.9% (active)
18,C[C@]12CC[C@H]3[C@@H](CCC4=CC(=O)CC[C@@]43C)[C@@H]1CC[C@@H]2c1csc(N)n1,28.4%
19,Nc1ccc(-c2cccs2)cc1NC(=O)c1ccc(CCCC(=O)Nc2ccc(C3CC3N)cc2)cc1 (stereo not given),69.6%
20,N#Cc1c(-c2cccs2)cc(-c2cnccn2)nc1SCC(=O)NNC(=S)Nc1ccc(F)cc1,122%

row,SMILES,growth
1,COc1ccc(-c2nc3ccc(-c4nnc(SCC(=O)Nc5ccc(C(=O)/C=C/c6ccc(Cl)cc6)cc5)o4)cc3[nH]2)cc1OC,102%
2,CC(C)(O)C1CCCN1C(=O)c1ccccc1I (stereo not given),73%
3,O=C(CI)OCC(COC(=O)CI)OC(=O)CI,51.6%
4,COc1cc(-c2nc(-c3ccccc3)[nH]c2-c2ccnc(NCCCNS(=O)(=O)c3cccc(F)c3)n2)ccc1F,85.1%
5,Brc1ccc2c(c1)CN(C1CCCCC1)CO2,110%
6,c1csc(-c2cnc3nonc3n2)c1,67.5%
7,CCSc1sc(-c2ccc(C)cc2)nc1[P+](c1ccccc1)(c1ccccc1)c1ccccc1,-61.4% (active)
8,CCOc1ccc(-c2nonc2NC(=O)c2cccc(C)c2)cc1OCC,2.82% (active)
9,OC1(c2ccc(Cl)c(C(F)(F)F)c2)CCN(CCCC(c2ccc(F)cc2)c2ccc(F)cc2)CC1,-86% (active)
10,CN1CCN(CCOc2ccc(-c3cnc4c(-c5cccc(F)c5)cnn4c3)cc2)CC1,65.4%
11,COc1ccc(/C=C(\C#N)n2nnc3ccccc32)cc1,4.67% (active)
12,CCCCOCCOCCOCc1cc2c(cc1Br)OCO2,102%
13,CC(=O)c1c(C)[nH]c(-c2nc3ccc(N4CCN(C)CC4)cc3[nH]2)c1-c1ccc(OCC2CCOCC2)cc1,11.4%
14,C=C1CCC2C3(C)COC(c4ccc(NC(C)=O)cc4)OC3CCC2(C)C1C/C=C1/C(=O)OCC1O (stereo not given),19.3%
15,C=C1C(=O)O[C@H]2[C@H]1CC/C(COC(=O)c1c[nH]c3ccccc13)=C\CC[C@@]1(C)O[C@@H]21,-68.5% (active)
16,CCOc1ccc(Nc2nc3c(s2)C(=O)c2ccccc2C3=O)cc1,68.8%
17,C/C(=N\Nc1cccc(Cl)n1)c1ccccn1,-31.3% (active)
18,CCN(CC)CCOc1ccc(-c2nc3cc(Cl)ccc3s2)cc1,-17% (active)
19,CS(=O)(=O)Nc1cc(-c2ccc3ncnc(Nc4ccc(OCc5ccccn5)c(Cl)c4)c3c2)cnc1Cl,-55.4% (active)
20,O=c1[nH]c(=S)[nH]c(=O)n1Cc1cccc2ccccc12,107%
